Results published in the antibiotic and cytotoxicity screens of Wong et al. (2023).
In all, about 39,000 compounds went through this assay and about 1,500 (3.8%) were called active. Shown is part of a subset that was picked to be rich in actives.

These compounds were tested on HSkMC (human skeletal muscle cells) (assay: cytotoxicity call (relative viability < 0.9)). Conditions: 10 µM.

Row | Compound | cytotoxicity call
1 | CN1CCN(C(=O)C[C@@H]2C=C[C@H](NS(=O)(=O)c3cccc(F)c3)[C@H](CO)O2)CC1 | inactive
2 | C[C@@H]1CCCCO[C@H](CN(C)Cc2ccccc2)[C@@H](C)CN([C@@H](C)CO)C(=O)c2cc(NC(=O)CCC(F)(F)F)ccc2O1 | inactive
3 | COc1ccc(NC(=O)Nc2ccc3c(c2)C(=O)N([C@H](C)CO)C[C@H](C)[C@H](CN(C)Cc2ccc(C(=O)O)cc2)OCCCC[C@H](C)O3)cc1 | inactive
4 | COc1ccc(S(=O)(=O)N(C)C[C@@H]2Oc3ccc(NC(=O)Cn4cnnn4)cc3C(=O)N([C@@H](C)CO)C[C@H]2C)cc1 | inactive
5 | CC=C(C)C(=O)OC1C(OC(C)=O)C2(CO)C(O)CC3(C)C(=CCC4C5(C)CCC(OC6OC(C(=O)O)C(OC7OC(CO)C(O)C(O)C7O)C(O)C6OC6OC(CO)C(O)C(O)C6O)C(C)(CO)C5CCC43C)C2CC1(C)C (centres undefined) | active
6 | O=C(C[C@@H]1C[C@@H]2c3cc(NC(=O)Nc4ccccc4F)ccc3O[C@@H]2[C@@H](CO)O1)NCc1ccc(Oc2ccccc2)cc1 | inactive
7 | C[C@@H]1CN([C@@H](C)CO)C(=O)c2cc(NS(=O)(=O)c3ccc(Cl)cc3)ccc2O[C@@H](C)CCCCO[C@H]1CN(C)C(=O)C1CCCCC1 | inactive
8 | COc1ccc(cc1)CN1CC[C@]2(CC1)CN([C@@H](CO)c1[nH]c3cc(ccc3c12)OC)C(=O)CN(C)C | inactive
9 | O=C(C[C@@H]1C[C@H]2c3cc(NC(=O)Nc4ccc(C(F)(F)F)cc4)ccc3O[C@H]2[C@H](CO)O1)NCc1ccc(Cl)cc1 | active
10 | C[C@@H]1CN([C@@H](C)CO)C(=O)Cc2cc(NC(=O)CCCCCC(=O)Nc3ccccc3N)ccc2O[C@H]1CN(C)Cc1ccccc1 | inactive
11 | C[C@H](CO)N1C[C@H](C)[C@H](CN(C)C(=O)Nc2ccc(C(F)(F)F)cc2)Oc2ccc(NC(=O)Nc3ccc(C(F)(F)F)cc3)cc2C1=O | inactive
12 | CCOc1ccn(-c2ccc(F)cc2)c(=O)c1C(=O)Nc1ccc(Oc2ccnc(N)c2Cl)c(F)c1 | inactive
13 | Cc1ccccc1S(=O)(=O)N(C)C[C@@H]1Oc2ccc(NC(=O)Nc3ccc(Cl)c(Cl)c3)cc2CC(=O)N([C@@H](C)CO)C[C@@H]1C | active
14 | C[C@H](CO)N1C[C@H](C)[C@@H](CN(C)Cc2ccc(C(F)(F)F)cc2)Oc2ccc(NC(=O)Cn3cnnn3)cc2CC1=O | inactive
15 | C[C@H]1CN([C@@H](C)CO)S(=O)(=O)c2ccc(C#Cc3ccncc3)cc2O[C@@H]1CN(C)S(=O)(=O)c1ccc(F)cc1 | active
16 | C[C@@H]1CN([C@H](C)CO)C(=O)c2cc(C3=CCCC3)cnc2O[C@@H]1CN(C)C(=O)c1ccc2c(c1)OCO2 | inactive
17 | COc1ccccc1C#Cc1ccc2c(c1)O[C@H](CN(C)Cc1cncnc1)[C@H](C)CN([C@@H](C)CO)S2(=O)=O | inactive
18 | C[C@@H]1CN([C@H](C)CO)C(=O)c2c(c3ccccc3n2C)-c2ccccc2CO[C@@H]1CN(C)Cc1ccccc1C(F)(F)F | active
19 | Cc1cccc(C(=O)N2CCC[C@@H](Cn3cc(C(C)(C)N)nn3)C2)c1C | inactive
